Measurements as given in the supplement of paper PMC10849652.
Targets with a hit are over-represented here; the source holds about 7,900 in all. About 0.6% of all pairs of compound and target were hits. Unmarked numbers belong to inactive results.

Assays:
Test in all cases: log2 fold change, soluble protein after heating vs DMSO (PISA); higher = thermal stabilisation; K562 cells, 10 uM, 30 min; active = over 0.2 and 3.5 SD of the protein, either way, in both replicates (recomputed)
[1] = compound: CC[C@@H]1C(=O)N(C)c2cnc(Nc3ccc(C(=O)NC4CCN(C)CC4)cc3OC)nc2N1C1CCCC1
Method in brief: (§1)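 Soluble protein was defined as the supernatant after 21,000xg for 90 min. It came from K562 cells at 2×10^6 cells/mL given 10 μM compound for 30 min, heated in aliquots for 3 min across 48°C-58°C, pooled, and extracted in PBS with 0.5% NP-40 at 4°C, and was quantified by TMTpro 16plex LC-MS/MS with equalised channel sums. Thermal stability against control samples, from duplicates, is reported as log2 fold change.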

volasertib = compound: CC[C@@H]1C(=O)N(C)c2cnc(Nc3ccc(C(=O)N[C@H]4CC[C@H](N5CCN(CC6CC6)CC5)CC4)cc3OC)nc2N1C(C)C [volasertib]
Method in brief: as §1

[2] = compound: CC[C@H](C)N1C=C(C2=C(C=C(C=C21)C3=CN=C(C=C3)N4CCNCC4)C(=O)NCC5=C(C=C(NC5=O)C)C)C
Method in brief: as §1

epoxomicin = compound: CC[C@H](C)[C@@H](C(=O)N[C@@H]([C@@H](C)O)C(=O)N[C@@H](CC(C)C)C(=O)[C@]1(CO1)C)NC(=O)[C@H]([C@@H](C)CC)N(C)C(=O)C [epoxomicin]
Method in brief: as §1

[3] = compound: CCn1c(C(=O)N(C2CC2)C2CC2)cc2c3c(ncn3C)c(Nc3cc(C)n(C)n3)nc21
Method in brief: as §1

[4] = compound: CCn1cc(-c2ccnc3[nH]c(-c4cccc(CN(C)C)c4)cc23)c(-c2ccc(NC(=O)N(C)C)cc2)n1
Method in brief: as §1

[5] = compound: CN(C)CC(=O)Nc1ccc2[nH]c(=O)c3ccccc3c2c1
Method in brief: as §1

rosiglitazone = compound: CN(CCOC1=CC=C(C=C1)C[C@H]2C(=O)NC(=O)S2)C3=CC=CC=N3 (racemic) [rosiglitazone]
Method in brief: as §1

[6] = compound: CN1C2=C(C3=C1C(=O)N(N=C3)CC4=CC(=CC=C4)N)SC(=C2)S(=O)C
Method in brief: as §1

[7] = compound: CN1CCC(CNc2ccc3ncc(-c4cccc(OC(F)(F)F)c4)n3n2)CC1
Method in brief: as §1

Sequence of UniProt Q14151 (Q14151 whole entry, looked up): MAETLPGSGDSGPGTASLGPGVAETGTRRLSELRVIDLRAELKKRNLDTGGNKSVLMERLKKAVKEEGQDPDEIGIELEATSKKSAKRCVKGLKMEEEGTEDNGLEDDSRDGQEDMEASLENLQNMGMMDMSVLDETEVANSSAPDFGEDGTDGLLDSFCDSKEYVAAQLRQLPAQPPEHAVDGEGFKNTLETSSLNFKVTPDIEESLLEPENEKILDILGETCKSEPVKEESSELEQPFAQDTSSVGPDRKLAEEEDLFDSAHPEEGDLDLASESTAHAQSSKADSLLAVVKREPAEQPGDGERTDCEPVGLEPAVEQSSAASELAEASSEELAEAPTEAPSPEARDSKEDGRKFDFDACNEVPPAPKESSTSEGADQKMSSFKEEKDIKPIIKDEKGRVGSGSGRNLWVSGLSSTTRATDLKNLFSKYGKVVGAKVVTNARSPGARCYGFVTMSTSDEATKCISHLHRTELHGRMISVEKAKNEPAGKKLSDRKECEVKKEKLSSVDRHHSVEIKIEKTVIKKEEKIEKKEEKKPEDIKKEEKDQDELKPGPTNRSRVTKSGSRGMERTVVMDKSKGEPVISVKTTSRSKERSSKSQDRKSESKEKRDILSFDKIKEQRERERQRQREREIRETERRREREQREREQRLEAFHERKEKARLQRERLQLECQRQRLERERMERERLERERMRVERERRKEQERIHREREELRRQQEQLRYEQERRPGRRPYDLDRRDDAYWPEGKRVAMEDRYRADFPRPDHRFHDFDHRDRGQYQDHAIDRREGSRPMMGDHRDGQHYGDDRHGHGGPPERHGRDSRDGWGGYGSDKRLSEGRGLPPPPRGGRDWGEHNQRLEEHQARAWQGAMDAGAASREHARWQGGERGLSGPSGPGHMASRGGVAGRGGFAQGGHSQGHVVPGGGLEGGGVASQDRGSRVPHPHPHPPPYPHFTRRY
Sequence of UniProt P40938 (P40938 whole entry, looked up): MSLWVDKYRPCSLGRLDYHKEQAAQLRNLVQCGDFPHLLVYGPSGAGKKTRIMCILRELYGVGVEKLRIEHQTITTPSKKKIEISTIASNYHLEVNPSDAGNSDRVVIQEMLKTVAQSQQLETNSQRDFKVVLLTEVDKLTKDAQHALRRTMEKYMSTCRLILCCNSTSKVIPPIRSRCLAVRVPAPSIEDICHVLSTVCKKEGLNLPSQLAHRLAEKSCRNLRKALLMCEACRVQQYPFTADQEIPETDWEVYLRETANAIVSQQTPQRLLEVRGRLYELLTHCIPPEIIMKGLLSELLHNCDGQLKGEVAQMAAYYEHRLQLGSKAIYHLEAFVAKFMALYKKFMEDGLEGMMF
Sequence of UniProt Q8WWV3 (Q8WWV3 whole entry, looked up): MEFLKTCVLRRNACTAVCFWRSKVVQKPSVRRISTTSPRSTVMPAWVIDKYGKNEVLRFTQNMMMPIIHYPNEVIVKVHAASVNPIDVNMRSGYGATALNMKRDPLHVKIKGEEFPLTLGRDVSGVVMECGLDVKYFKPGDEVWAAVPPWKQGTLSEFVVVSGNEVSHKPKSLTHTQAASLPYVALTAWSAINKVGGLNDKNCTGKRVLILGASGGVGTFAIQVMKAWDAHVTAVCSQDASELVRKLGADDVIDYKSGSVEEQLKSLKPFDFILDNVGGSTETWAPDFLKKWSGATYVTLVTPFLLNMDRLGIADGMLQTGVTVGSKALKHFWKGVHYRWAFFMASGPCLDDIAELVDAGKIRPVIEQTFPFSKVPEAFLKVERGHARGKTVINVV
Sequence of UniProt Q14498 (Q14498 whole entry, looked up): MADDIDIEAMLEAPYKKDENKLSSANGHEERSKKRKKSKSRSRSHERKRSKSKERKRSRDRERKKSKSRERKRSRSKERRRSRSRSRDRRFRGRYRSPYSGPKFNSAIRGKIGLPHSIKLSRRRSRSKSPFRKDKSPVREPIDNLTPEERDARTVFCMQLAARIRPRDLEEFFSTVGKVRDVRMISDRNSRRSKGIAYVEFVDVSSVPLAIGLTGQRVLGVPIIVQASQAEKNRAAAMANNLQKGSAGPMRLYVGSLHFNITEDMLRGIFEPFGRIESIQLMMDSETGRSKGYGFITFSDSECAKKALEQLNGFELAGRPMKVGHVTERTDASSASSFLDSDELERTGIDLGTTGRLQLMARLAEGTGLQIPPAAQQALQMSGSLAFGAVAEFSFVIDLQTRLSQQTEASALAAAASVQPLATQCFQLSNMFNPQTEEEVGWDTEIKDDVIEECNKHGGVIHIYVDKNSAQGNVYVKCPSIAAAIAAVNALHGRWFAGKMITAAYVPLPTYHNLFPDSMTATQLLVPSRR
Sequence of UniProt Q96EU6 (Q96EU6 whole entry, looked up): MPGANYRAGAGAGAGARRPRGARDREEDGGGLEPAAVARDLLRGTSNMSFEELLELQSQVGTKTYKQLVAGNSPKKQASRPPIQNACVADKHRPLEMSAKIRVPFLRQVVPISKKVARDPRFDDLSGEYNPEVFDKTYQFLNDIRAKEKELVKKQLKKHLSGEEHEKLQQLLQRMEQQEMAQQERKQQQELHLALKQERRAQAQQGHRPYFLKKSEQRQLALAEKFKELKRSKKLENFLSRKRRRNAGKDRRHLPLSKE
Sequence of UniProt P52306 (P52306 whole entry, looked up): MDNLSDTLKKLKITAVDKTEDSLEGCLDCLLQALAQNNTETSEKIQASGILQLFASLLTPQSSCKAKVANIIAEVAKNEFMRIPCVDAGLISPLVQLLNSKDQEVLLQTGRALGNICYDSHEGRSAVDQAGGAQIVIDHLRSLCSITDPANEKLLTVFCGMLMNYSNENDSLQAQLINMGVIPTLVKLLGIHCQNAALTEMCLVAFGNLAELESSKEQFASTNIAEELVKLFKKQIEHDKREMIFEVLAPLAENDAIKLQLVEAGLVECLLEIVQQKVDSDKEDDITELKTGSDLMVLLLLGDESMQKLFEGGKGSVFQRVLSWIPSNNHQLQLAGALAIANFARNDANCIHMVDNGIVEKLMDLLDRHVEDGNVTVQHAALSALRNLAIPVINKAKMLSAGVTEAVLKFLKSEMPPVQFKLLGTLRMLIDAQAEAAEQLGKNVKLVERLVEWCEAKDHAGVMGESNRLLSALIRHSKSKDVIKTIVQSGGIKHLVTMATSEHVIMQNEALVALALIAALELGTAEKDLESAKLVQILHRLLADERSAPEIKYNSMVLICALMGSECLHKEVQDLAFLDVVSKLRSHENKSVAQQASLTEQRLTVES

Target | log2 fold change [1] | log2 fold change (volasertib) | log2 fold change [2] | log2 fold change (epoxomicin) | log2 fold change [3] | log2 fold change [4] | log2 fold change [5] | log2 fold change (rosiglitazone) | log2 fold change [6] | log2 fold change [7]
RAP1GDS1 isoform 5 (UniProt P52306) | -0.018 | -0.27 | 0.077 | 0 | 0.01 | -0.008 | -0.017 | 0.072 | -0.012 | -0.002
RRP36 (UniProt Q96EU6) | 0.217 | 0.376 | -0.028 | -0.203 | 0.002 | 0.201 | -0.114 | -0.25 | 0.316 | 0.288
RTN4IP1 (UniProt Q8WWV3) | -0.118 | -0.196 | -0.059 | -0.02 | 0.009 | -0.079 | -0.003 | 0.965 (active) | -0.219 | -0.12
RFC3 (UniProt P40938) | -0.008 | -0.052 | 0.047 | 0.042 | 0.001 | -0.081 | 0.038 | 0.05 | -0.096 | -0.008
RPL31 (UniProt P62899) | 0.212 | 0.457 | 0.01 | -0.238 | 0.036 | 0.216 | -0.108 | -0.124 | 0.251 | 0.259
RBM39 (UniProt Q14498) | -0.183 | -0.487 (active) | 0.038 | -0.027 | -0.057 | 0.079 | 0.013 | 0.025 | 0.071 | -0.045
SAFB2 (UniProt Q14151) | 0.018 | 0.118 | -0.022 | -0.246 | -0.003 | 0.203 | -0.061 | -0.028 | 0.235 | 0.23
